In PubChem BioAssay AID1159580 (chemical genetic matrix, 2015):
The whole screen tested about 5,500 compounds, of which about 2,000 (36%) were called active. Another 18% or so got no clear call; they are omitted. Cut-off read from the data, not from the text of the source: active = normalized growth mostly below about 0.91 (no sharp cut-off); inconclusive = no clear call, values can overlap the other calls; inactive = mostly above about 0.92. The list shows a part of the results.

Assay: chemical genetic growth profiling, strain panel (AID 1159580);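 note: tested at 20 µM; growth read once vehicle control cultures reached saturation at 30 °C; 1 = growth at the plate median or of vehicle wells; lower values mean less growth of the strain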
Details: growth OD
[1] = S. cerevisiae deletion strains, locus YGR078C, strain PAC10, active compounds read low
[2] = S. cerevisiae deletion strains, locus YMR263W, strain SAP30, active compounds read low
[3] = S. cerevisiae deletion strains, locus YNL153C, strain GIM3, active compounds read low
[4] = S. cerevisiae deletion strains, locus YPL241C, strain CIN2, active compounds read low

Measured: normalized growth

N[C@H](C(=O)O)[C@@H]1CC(Cl)=NO1
active: S. cerevisiae deletion strains, locus YAL013W, strain DEP1, active compounds read low 0.796 | S. cerevisiae deletion strains, locus YBR021W, strain FUR4, active compounds read low 1.27 [resistant] | S. cerevisiae deletion strains, locus YBR229C, strain ROT2, active compounds read low 0.629 | S. cerevisiae deletion strains, locus YCL029C, strain bik1, active compounds read low 0.258 | S. cerevisiae deletion strains, locus YDL035C, strain GPR1, active compounds read low 0.321 | S. cerevisiae deletion strains, locus YDL074C, strain BRE1, active compounds read low 0.48 | S. cerevisiae deletion strains, locus YDL101C, strain DUN1, active compounds read low 0.23 | S. cerevisiae deletion strains, locus YDL134C, strain PPH21, active compounds read low 0.355 | S. cerevisiae deletion strains, locus YDL185W, strain tfp1, active compounds read low 0.149 | S. cerevisiae deletion strains, locus YDL192W, strain arf1, active compounds read low 0.24 | S. cerevisiae deletion strains, locus YDR101C, strain arx1, active compounds read low 0.287 | S. cerevisiae deletion strains, locus YDR150W, strain NUM1, active compounds read low 0.605 | S. cerevisiae deletion strains, locus YDR162C, strain NBP2, active compounds read low 0.318 | S. cerevisiae deletion strains, locus YDR318W, strain mcm21, active compounds read low 0.199 | S. cerevisiae deletion strains, locus YDR388W, active compounds read low 0.191 | S. cerevisiae deletion strains, locus YDR502C, strain sam2, active compounds read low 0.2 | S. cerevisiae deletion strains, locus YEL061C, strain CIN8, active compounds read low 0.409 | S. cerevisiae deletion strains, locus YER110C, active compounds read low 0.451 | S. cerevisiae deletion strains, locus YER155C, strain BEM2, active compounds read low 0.464 | S. cerevisiae deletion strains, locus YER167W, strain BCK2, active compounds read low 0.288 | S. cerevisiae deletion strains, locus YGL078C, strain dbp3, active compounds read low 0.238 | S. cerevisiae deletion strains, locus YGL086W, strain mad1, active compounds read low 0.267 | S. cerevisiae deletion strains, locus YGL248W, strain PDE1, active compounds read low 0.331 | [1] 0.437 | S. cerevisiae deletion strains, locus YGR135W, strain pre9, active compounds read low 0.234 | S. cerevisiae deletion strains, locus YGR229C, strain SMI1, active compounds read low 0.197 | S. cerevisiae deletion strains, locus YGR252W, strain gcn5, active compounds read low 0.508 | S. cerevisiae deletion strains, locus YHR030C, strain SLT2, active compounds read low 0.478 | S. cerevisiae deletion strains, locus YHR079C, strain IRE1 (second series), active compounds read low 0.186 | S. cerevisiae deletion strains, locus YHR094C, strain hxt1, active compounds read low 0.275 | S. cerevisiae deletion strains, locus YHR129C, strain ARP1, active compounds read low 0.481 | S. cerevisiae deletion strains, locus YHR200W, strain rpn10, active compounds read low 0.376 | S. cerevisiae deletion strains, locus YIL066C, strain RNR3, active compounds read low 0.468 | S. cerevisiae deletion strains, locus YIL073C, strain SPO22, active compounds read low 0.39 | S. cerevisiae deletion strains, locus YIL125W, strain kgd1, active compounds read low 0.185 | S. cerevisiae deletion strains, locus YIR030C, strain dcg1, active compounds read low 0.26 | S. cerevisiae deletion strains, locus YJL095W, strain BCK1, active compounds read low 0.287 | S. cerevisiae deletion strains, locus YJL134W, strain LCB3, active compounds read low 0.605 | S. cerevisiae deletion strains, locus YJL168C, strain set2, active compounds read low 0.541 | S. cerevisiae deletion strains, locus YJL187C, strain SWE1 (second series), active compounds read low 0.345 | S. cerevisiae deletion strains, locus YJR043C, strain POL32, active compounds read low 0.267 | S. cerevisiae deletion strains, locus YJR075W, strain HOC1, active compounds read low 0.52 | S. cerevisiae deletion strains, locus YKL009W, strain mrt4, active compounds read low 0.381 | S. cerevisiae deletion strains, locus YKL068W, active compounds read low 0.433 | S. cerevisiae deletion strains, locus YKL085W, strain MDH1 (second series), active compounds read low 0.214 | S. cerevisiae deletion strains, locus YKL085W, strain MDH1, active compounds read low 0.214 | S. cerevisiae deletion strains, locus YKL190W, strain CNB1, active compounds read low 0.446 | S. cerevisiae deletion strains, locus YKR001C, strain vps1, active compounds read low 0.189 | S. cerevisiae deletion strains, locus YLR039C, strain RIC1, active compounds read low 0.45 | S. cerevisiae deletion strains, locus YLR058C, strain SHM2, active compounds read low 0.398 | S. cerevisiae deletion strains, locus YLR102C, strain apc9, active compounds read low 0.28 | S. cerevisiae deletion strains, locus YLR262C, strain YPT6, active compounds read low 0.516 | S. cerevisiae deletion strains, locus YLR268W, strain sec22, active compounds read low 0.174 | S. cerevisiae deletion strains, locus YLR330W, strain CHS5, active compounds read low 0.388 | S. cerevisiae deletion strains, locus YLR342W, strain FKS1 (second series), active compounds read low 0.573 | S. cerevisiae deletion strains, locus YLR371W, strain rom2, active compounds read low 0.505 | S. cerevisiae deletion strains, locus YLR418C, strain cdc73, active compounds read low 0.468 | S. cerevisiae deletion strains, locus YML016C, strain PPZ1, active compounds read low 0.364 | S. cerevisiae deletion strains, locus YML032C, strain rad52, active compounds read low 0.238 | S. cerevisiae deletion strains, locus YML124C, strain tub3, active compounds read low 0.302 | S. cerevisiae deletion strains, locus YMR078C, strain ctf18, active compounds read low 0.352 | S. cerevisiae deletion strains, locus YMR223W, strain ubp8, active compounds read low 0.22 | [2] 0.619 | S. cerevisiae deletion strains, locus YNL067W, strain RPL9B, active compounds read low 0.353 | S. cerevisiae deletion strains, locus YNL128W, strain TEP1, active compounds read low 0.29 | [3] 0.504 | S. cerevisiae deletion strains, locus YNL233W, strain BNI4, active compounds read low 0.419 | S. cerevisiae deletion strains, locus YNL250W, strain rad50, active compounds read low 0.246 | S. cerevisiae deletion strains, locus YNL271C, strain bni1, active compounds read low 0.188 | S. cerevisiae deletion strains, locus YNL298W, strain CLA4, active compounds read low 0.319 | S. cerevisiae deletion strains, locus YNL307C, strain MCK1, active compounds read low 0.0999 | S. cerevisiae deletion strains, locus YNL322C, strain KRE1, active compounds read low 0.457 | S. cerevisiae deletion strains, locus YNR052C, strain pop2, active compounds read low 0.11 | S. cerevisiae deletion strains, locus YOL006C, strain TOP1, active compounds read low 0.495 | S. cerevisiae deletion strains, locus YOL147C, strain pex11, active compounds read low 0.27 | S. cerevisiae deletion strains, locus YOR061W, strain CKA2, active compounds read low 0.483 | S. cerevisiae deletion strains, locus YOR069W, strain VPS5, active compounds read low 0.447 | S. cerevisiae deletion strains, locus YOR136W, strain idh2, active compounds read low 0.272 | S. cerevisiae deletion strains, locus YOR144C, strain elg1, active compounds read low 0.352 | S. cerevisiae deletion strains, locus YOR184W, strain ser1, active compounds read low 0.152 | S. cerevisiae deletion strains, locus YOR316C, strain cot1, active compounds read low 0.359 | S. cerevisiae deletion strains, locus YPL055C, strain LGE1, active compounds read low 0.448 | [4] 0.571 | S. cerevisiae deletion strains, locus YPR119W, strain clb2, active compounds read low 0.335 | S. cerevisiae deletion strains, locus YPR141C, strain kar3, active compounds read low 0.272 | S. cerevisiae deletion strains, locus YPR163C, strain tif3, active compounds read low 0.307 | S. cerevisiae deletion strains, locus YPR167C, strain met16, active compounds read low 0.392 | S. cerevisiae deletion strains, strain wtn01, active compounds read low 0.212 | S. cerevisiae strains, strain wild type, active compounds read low 0.351
inactive: S. cerevisiae deletion strains, locus YMR307W, strain GAS1, active compounds read low 0.671 | S. cerevisiae deletion strains, locus YOL012C, strain htz1 0.224

N[C@H](C(=O)O)[C@H]1C[C@@H]1C(=O)O
inactive: S. cerevisiae deletion strains, locus YAL040C, strain CLN3, active compounds read low 1.11 | S. cerevisiae deletion strains, locus YCL061C, strain MRC1 (second series), active compounds read low 1.01 | S. cerevisiae deletion strains, locus YDR363W, strain ESC2, active compounds read low 1.03 | S. cerevisiae deletion strains, locus YER002W, strain NOP16, active compounds read low 1.01 | [1] 1.02 | [2] 1.01 | [3] 1.02 | S. cerevisiae deletion strains, locus YNL175C, strain NOP13, active compounds read low 1 | S. cerevisiae deletion strains, locus YNL197C, strain WHI3, active compounds read low 1.06 | S. cerevisiae deletion strains, locus YNL224C, strain SQS1, active compounds read low 0.996 | S. cerevisiae deletion strains, locus YOR083W, strain WHI5 (second series), active compounds read low 1.03 | [4] 1.01
